HIF-2a block: HIF-2a inhibition; 786-0 RCC cells HIF-2a reporter, luciferase luminescence, overnight; inhibition, % at 18.8 µM; actives 0.72% (n = 360,000);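 active = inhibition of the luminescence signal of 40% or more relative to plate controls, in a single-dose primary screen at 18.75 µM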
Peg3 prom inh: reduces Peg3 promoter-driven luciferase expression in HeLa. HeLa PEG-Prom luciferase reporter, luminescence, overnight. inhibition, % at 20 µM. actives 1.7% (n = 360,000). AID 588405;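 active = inhibition of at least 50% at 20 µM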
CF NFkB block: blocks PAF-induced NF-kB reporter in cystic fibrosis cells. KKLEB NF-kB-GFP reporter, GFP fluorescence overnight. inhibition, % at 5 µM. actives 0.86% (n = 360,000). AID 588850;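 active = at least 50% inhibition at 5 µM, scaled per plate between neutral and stimulator controls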;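 also: PAF is a Pseudomonas aeruginosa culture filtrate used as stimulus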
KKLEB tox: reduces viability of KKLEB cystic fibrosis airway cells; AID 602141; activity change (cytotoxicity), % at 5 µM; KKLEB CF airway cells viability, ATPlite luminescence, overnight; stronger effect = lower value; cells stimulated with P. aeruginosa culture filtrate; actives 0.36% (n = 360,000);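 active = corrected activity change at or below -50% at 5 µM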
ABHD5-PLIN5 inh: blocks binding of human ABHD5 to perilipin-5 | inhibition, % at 4 µM | AID 602281 | Split G. princeps luciferase complementation, luminescence, 4 h | actives 0.78% (n = 360,000);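 active = inhibition above the mean inhibition across every tested compound plus 3 SD, cut at about 22% in these data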
Mdm2 MdmX PPI: disrupts the human Mdm2-MdmX interaction | O15151+Q00987 | inhibition, % at 8 µM | SaOS-2 split-luciferase Mdm2/MdmX complementation, luminescence | AID 485346 | actives 3% (n = 330,000);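 active = inhibition of at least 50% at 8 µM in the primary screen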
Target sequence (O15151 whole entry, looked up): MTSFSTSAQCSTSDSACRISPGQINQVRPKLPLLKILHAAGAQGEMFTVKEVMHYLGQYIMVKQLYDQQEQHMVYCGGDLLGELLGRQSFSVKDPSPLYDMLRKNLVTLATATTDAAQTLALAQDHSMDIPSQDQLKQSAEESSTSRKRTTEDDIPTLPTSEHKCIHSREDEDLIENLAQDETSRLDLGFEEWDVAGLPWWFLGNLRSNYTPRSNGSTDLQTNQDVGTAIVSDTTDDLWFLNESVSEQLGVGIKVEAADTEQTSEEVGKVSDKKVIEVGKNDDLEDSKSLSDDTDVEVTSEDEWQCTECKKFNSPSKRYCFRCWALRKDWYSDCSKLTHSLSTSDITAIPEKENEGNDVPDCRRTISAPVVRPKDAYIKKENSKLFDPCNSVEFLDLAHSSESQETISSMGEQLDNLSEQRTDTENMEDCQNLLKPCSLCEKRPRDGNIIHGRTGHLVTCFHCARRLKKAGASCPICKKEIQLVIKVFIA
Target sequence (Q00987 whole entry, looked up): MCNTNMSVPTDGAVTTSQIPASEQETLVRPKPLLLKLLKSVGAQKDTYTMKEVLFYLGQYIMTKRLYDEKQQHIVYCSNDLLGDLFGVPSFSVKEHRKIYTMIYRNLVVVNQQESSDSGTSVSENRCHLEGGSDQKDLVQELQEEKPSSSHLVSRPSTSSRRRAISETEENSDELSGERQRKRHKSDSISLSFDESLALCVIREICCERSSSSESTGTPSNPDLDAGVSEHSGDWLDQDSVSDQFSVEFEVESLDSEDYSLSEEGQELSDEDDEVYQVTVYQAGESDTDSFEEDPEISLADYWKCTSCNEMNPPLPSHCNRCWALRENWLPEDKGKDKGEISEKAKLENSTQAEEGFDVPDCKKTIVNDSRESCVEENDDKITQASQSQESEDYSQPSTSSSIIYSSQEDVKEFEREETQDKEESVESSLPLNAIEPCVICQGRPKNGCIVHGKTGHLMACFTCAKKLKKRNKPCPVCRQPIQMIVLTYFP
Of the large screens only hits and unclear results are named; the others gave an inactive call. An excerpt weighted towards active compounds, which were near 4.6% of everything screened.

CCCCC(CC)CN1CN(CC(CC)CCCC)CC(C)(N)C1 (stereo not drawn)	Peg3 prom inh 102.8 (no result: Mdm2 MdmX PPI)
COCCCOc1cc(NCc2ccccc2)c2ncn(C(C)C)c2c1	none
CSc1ncc(CN2CCCC(C(=O)Nc3ccc(-c4ccco4)cc3)C2)cn1 (stereo not drawn)	ABHD5-PLIN5 inh 35
COc1ccc(C(=O)CCS(=O)(=O)c2ccc(C)cc2)cc1OC	Peg3 prom inh 59
Nc1ccc(N=Nc2ccccc2)c(N)n1	CF NFkB block 63
Cc1ccc(NS(=O)(=O)N2CCCCC2)cc1	none (no result: Mdm2 MdmX PPI)
CCOC(=O)c1ccc(N2C(=O)C=CC2=O)cc1	HIF-2a block 95.1, Peg3 prom inh 103.2
COCc1c(C(=O)Nc2ccc3nc(N4CCOCC4)sc3c2)oc2ccccc12	Peg3 prom inh 51
CC(=O)c1cccc(NC(=O)COC(=O)Cn2cnc3ccccc32)c1	KKLEB tox -86
O=c1[nH]c(CN2CCN(C/C=C/c3ccccc3)CC2)nc2ccccc12	none
C=CCNc1nnc(SC2CC(=O)N(c3ccc(OCCC)cc3)C2=O)s1 (stereo not drawn)	Peg3 prom inh 104.3
CCn1c(=S)[nH]c2scc(-c3cccs3)c2c1=O	none (no result: Mdm2 MdmX PPI)
O=C(CNC(=O)c1ccco1)NNC(=O)c1n[nH]c(=O)c2ccccc12	none
C#CCOCCOCCOCCNc1nc(N2CCN(C(=O)CCCCCCCCCCNC(=O)[C@H](CO)n3cc(CCCSC)nn3)CC2)nc(N2CCN(C(=O)CCCCCCCCCCNC(=O)[C@H](CCCCN)n3cc(CCO)nn3)CC2)n1	ABHD5-PLIN5 inh 49
COc1ccccc1/C=C1\SC(=S)N(CCC(=O)NC2=NCCS2)C1=O	HIF-2a block 72
O=C(NCCc1ccccc1)c1ccc2nc(-c3ccco3)c(-c3ccco3)nc2c1	ABHD5-PLIN5 inh 29
CC1(c2nnc(Cc3ccccc3)o2)CC(c2ccccc2Br)=NO1 (stereo not drawn)	none
CC(C)(C)NC(=O)CN(C(=O)c1snc(C(=O)NC2CCCCC2)c1N)c1ccc(F)cc1	none
CCCc1ccc(-c2cc(C(=O)N/N=C/c3ccc([N+](=O)[O-])o3)c3ccccc3n2)cc1	KKLEB tox -50.8
O=C(CCCN1C(=O)/C(=C/c2cccs2)SC1=S)Nc1cccnc1	none
Cc1ccc2nc(-c3ccc(Cl)cc3)c(CC3CCCCC3)n2c1	none (no result: Mdm2 MdmX PPI)
Cc1cccc(N2CCN(C(=O)Cn3sc4nc(C)cc(C)c4c3=O)CC2C)c1 (stereo not drawn)	ABHD5-PLIN5 inh 82
COCCCN1C(=O)C(CC(=O)NCc2cccc3ccccc23)CC(C(=O)N(C)C)=C1C (stereo not drawn)	none (no result: Mdm2 MdmX PPI)
CC1CC2C3CCC4=CC(=O)CCC4(C)C3CCC2(C)C1(O)C(=O)CO (stereo not drawn)	CF NFkB block 53 (no result: Mdm2 MdmX PPI)
COc1cc(OC)c(N(C)S(=O)(=O)c2cccc(C(=O)Nc3nccs3)c2)cc1Cl	Peg3 prom inh 51
CCc1nc2ccc(C(=O)N(C)Cc3ccco3)cn2c1N(CC)Cc1cccc(Br)c1	none (no result: Mdm2 MdmX PPI)
CCOC(=O)c1c(NC(=O)CN2CCN(S(=O)(=O)c3cc(Cl)ccc3Cl)CC2)sc(C(=O)N(C)C)c1C	none (no result: Mdm2 MdmX PPI)
CC(=O)OCC(=O)[C@@]1(O)CC[C@H]2[C@@H]3CCC4=CC(=O)CC[C@]4(C)[C@H]3[C@@H](O)C[C@@]21C	CF NFkB block 64
O=C(c1cccs1)N1CCN(C(=O)c2cccs2)C1=S	Peg3 prom inh 99.2 (no result: Mdm2 MdmX PPI)
CCc1nc2ccc(C(=O)NCc3ccc4c(c3)OCO4)cn2c1N(C)Cc1ccc(OC)cc1	none (no result: Mdm2 MdmX PPI)
CC(=O)NS(=O)(=O)c1ccc(NS(=O)(=O)c2ccccc2[N+](=O)[O-])cc1	none
CCn1c2ccccc2c2cc(C3C(C#N)=C(N)Oc4n[nH]c(COC)c43)ccc21 (stereo not drawn)	Peg3 prom inh 89
CCOc1ccc(C2C=C(c3ccccc3)Nc3nnnn32)cc1 (stereo not drawn)	none
CCOc1ccc(S(=O)(=O)Nc2ccc(C(=O)NCc3ccncc3)cc2)cc1	none
Cc1ccccc1-c1nc(SCc2cccnc2)c2c(=O)n(C)c(=O)n(C)c2n1	Peg3 prom inh 64
COc1ccc(-c2cc(=O)oc3c(C)c(OC(C)C(C)=O)ccc23)cc1 (stereo not drawn)	Peg3 prom inh 52.2
COc1ccc(/C=C2/SC(=S)N(CCC(=O)O)C2=O)cc1	HIF-2a block 85
CC(OC(=O)c1ccc([N+](=O)[O-])s1)C(=O)NC1CCCCC1C (stereo not drawn)	none
Cc1ccc(S(=O)(=O)c2ccc([N+](=O)[O-])o2)cc1	HIF-2a block 89, Peg3 prom inh 105, CF NFkB block 78, KKLEB tox -89, ABHD5-PLIN5 inh 85 (no result: Mdm2 MdmX PPI)
CCCCn1c(=NC(C)=O)c(C#N)cc2c(=O)n3cccc(C)c3nc21	none
COc1ccc(NC(=S)NNc2ccc([N+](=O)[O-])cc2S(=O)(=O)Nc2ccc(C)cc2C)cc1	Peg3 prom inh 52
C#CCOCCOCCOCCNc1nc(N2CCN(C(=O)CCCCCCCCCCNC(=O)Cn3cc(CCCCCN)nn3)CC2)nc(N2CCN(C(=O)CCCCCCCCCCNC(=O)[C@@H](CCSC)n3cc(CCO)nn3)CC2)n1	Peg3 prom inh 77, ABHD5-PLIN5 inh 57
COc1cccc(CC2(CO)CCCN(Cc3ccccc3-c3ccco3)C2)c1 (stereo not drawn)	none
Clc1ccc(CNc2ncnc3[nH]ncc23)cc1Cl	none (no result: Mdm2 MdmX PPI)
N=c1oc2cc(O)ccc2cc1C(=O)Nc1ccc(Cl)cc1	none
CC(=O)NC(c1ccccc1)c1nc(-c2cncnc2)cs1 (stereo not drawn)	none (no result: Mdm2 MdmX PPI)
Cc1cccc(NC(=O)C2C3C=CC(O3)C2C(=O)O)c1C (stereo not drawn)	none
COc1ccc(/C=C/c2cc(C(F)(F)F)[nH]c(=O)n2)cc1OC	ABHD5-PLIN5 inh 22.3
COc1cc([N+](=O)[O-])ccc1N/C=C/C(=O)c1cccs1	KKLEB tox -58
COCCN(Cc1cc2cc(C)ccc2[nH]c1=O)S(=O)(=O)c1ccc(Cl)cc1	none
CCOc1ccc2[nH]c(=O)c(CN(Cc3ccco3)Cc3nnnn3Cc3ccccc3)cc2c1	none
COc1cccc2c1C(=O)c1c(O)c3c(c(O)c1C2=O)C[C@@](O)(C(=O)CO)C[C@@H]3OC1CC(N)C(O)C(C)O1 (stereo partly drawn)	Peg3 prom inh 96 (no result: Mdm2 MdmX PPI)
Cc1nn(-c2ccccc2)c(C)c1/C=N/n1c(-c2ccc(Cl)cc2)n[nH]c1=S	Peg3 prom inh 53
O=C(OCC(=O)N1CCCCCC1)c1ccc[nH]c1=O	none
COC(=O)[C@]1(C)N[C@H](CN(C)C(=O)c2ccc(F)cc2)[C@@H]2C(=O)N(Cc3ccccc3)C(=O)[C@@H]21	none
O=C(CN1C(=O)c2ccccc2C1=O)Nc1ccc(-c2nc3ccccc3o2)cc1	none
CC(C)Cc1ccc(C(C)/C=C2/CCC(CN3CCCCC3)C2=O)cc1 (stereo not drawn)	Peg3 prom inh 91, ABHD5-PLIN5 inh 23 (no result: Mdm2 MdmX PPI)
